Test results: PubChem BioAssay
Active and inactive are the calls of the source. Unless noted, how the calls were made is not given here.

Legend:
[1] = system: XIP peptide (Xip251-270) binding; assay: XIP fragment 251-270 binding compounds – biochemical, small-molecule microarray, fluorescence 635/667 nm, 0.1 µg/mL protein, primary screen (AID 1182); details: fluorescent protein binding, 635 nm, higher = more signal, called active from +8 up or from −8 down
XIP peptide (Xip251-270) = assay: compounds binding XIP fragment 251-270 – biochemical, small-molecule microarray, fluorescence 635/667 nm, 0.5 µg/mL protein, primary screen (AID 1183); details: fluorescence 635 nm, higher = more signal
[2] = blood-stage malaria parasite viability loss – strain 3D7, DAPI fluorescence, 100 nL, primary screen (AID 1184);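 further: parasites grown inside human red blood cells in medium with human serum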; details: P. falciparum 3D7 growth, 3 d, higher = more signal
[3] = target: Homeobox protein Hox-A13 (Mus musculus) (UniProt Q62424); assay: disruptors of Hoxa13 oligonucleotide interaction – biochemical, fluorescence polarization, labeled oligonucleotide, primary screen (AID 1185); details: Hoxa13:DNA binding, 15 min, higher = more signal, called active from +8 up or from −8 down
[4] = blockers of DNA damage checkpoint Chk1 activation – imaging, HeLa, hydroxyurea, phospho-Chk1 antibody, percent positive cells, primary screen (AID 1186); details: hydroxyurea-induced phospho-Chk1 immunofluorescence imaging, higher = more signal
[5] = blockers of DNA damage checkpoint Chk1 activation – imaging, HeLa, hydroxyurea, phospho-Chk1 nuclear intensity, primary screen (AID 1187); details: hydroxyurea-induced phospho-Chk1 immunofluorescence imaging, higher = more signal

Sequence of Homeobox protein Hox-A13 (Mus musculus) (Q62424 whole entry, looked up): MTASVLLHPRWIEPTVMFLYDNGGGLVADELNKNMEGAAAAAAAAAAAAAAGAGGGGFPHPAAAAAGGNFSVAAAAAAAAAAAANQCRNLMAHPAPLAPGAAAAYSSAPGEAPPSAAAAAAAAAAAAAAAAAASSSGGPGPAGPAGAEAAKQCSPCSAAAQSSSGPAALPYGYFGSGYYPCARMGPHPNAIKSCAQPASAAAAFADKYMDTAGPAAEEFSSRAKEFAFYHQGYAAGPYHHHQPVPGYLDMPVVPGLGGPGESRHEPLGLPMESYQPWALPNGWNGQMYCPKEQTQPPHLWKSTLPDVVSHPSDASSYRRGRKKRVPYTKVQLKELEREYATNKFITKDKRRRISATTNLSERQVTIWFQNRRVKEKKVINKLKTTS

| Structure (SMILES) | composite z-score [1] | composite z-score (XIP peptide (Xip251-270)) | z-score [2] | z-score [3] | z-score [4] | z-score [5] |
| --- | --- | --- | --- | --- | --- | --- |
| COc1ccc(C#Cc2ccc3c(c2)[C@]2(C(=O)N3)[C@H](c3ccc(O)cc3)N3[C@H](c4ccccc4)[C@H](c4ccccc4)OC(=O)[C@H]3[C@@H]2C(=O)O)cc1 | -0.101 (inactive) | 0.83 | -1.23 | -5.22 (inactive) | -0.368 (inactive) | -0.664 (inactive) |
| CCCCCCc1nc(C2CC2)cc2c1[Si](C(C)C)(C(C)C)OC2 | -0.18 (inactive) | 0.259 | -1.47 | 0.321 (inactive) | -0.186 (inactive) | -0.0437 (inactive) |
| CC(C)C(=C=CC[C@H](O)c1ccc(OCCO)cc1)C[C@H](O)c1ccccn1 | -0.0991 (inactive) | 0.909 | -2.06 | -5.38 (inactive) | -0.0725 (inactive) | 0.223 (inactive) |
| COCCOC(=O)N1C(=O)[C@@]2(c3cc(C#Cc4ccc(OC)cc4)ccc31)[C@H](C(=O)Nc1nc3ccccc3s1)[C@H]1C(=O)O[C@H](c3ccccc3)[C@H](c3ccccc3)N1[C@@H]2c1ccc(OCCO)cc1 | 0.127 (inactive) | 0.623 | -1.69 | 2.34 (inactive) | 0.0676 (inactive) | 0.0745 (inactive) |
| O=C1O[C@H](c2ccccc2)[C@H](c2ccccc2)N2[C@H]1[C@@H](C(=O)N1CCN(c3ncccn3)CC1)[C@]1(C(=O)Nc3ccc(C#CC4(O)CCCCCC4)cc31)[C@H]2c1ccc(OCCO)cc1 | 2.51 (inactive) | 0.781 | -2.13 | 0.271 (inactive) | 0.354 (inactive) | 0.527 (inactive) |
| O=C1O[C@@H](c2ccccc2)[C@@H](c2ccccc2)N2[C@@H](c3ccc(OCCO)cc3)[C@]3(C(=O)Nc4ccccc43)[C@@H](C(=O)O)[C@H]12 | 0.442 (inactive) | -0.105 | -1.29 | -6.16 (inactive) | -0.33 (inactive) | -0.413 (inactive) |
| [N-]=[N+]=NCc1ccccc1[C@@H]1OC(c2ccc(OCCCO)cc2)=N[C@]1(CCS(=O)(=O)c1ccccc1)C(=O)NCC(O)CO (some centres undefined) | 2.02 (inactive) | 0.831 | -2.26 | -1.52 (inactive) | -0.519 (inactive) | -0.524 (inactive) |
| C[N+](C)(C)CCCC[C@@H]1NC(=O)[C@H]2C[C@@H](C(=O)NCCCCCCN)[C@@H](c3ccc(O)cc3)N2C1=O | -0.465 (inactive) | 0.825 | -0.104 | -1.61 (inactive) | 0.181 (inactive) | 0.0555 (inactive) |
| O=C(N1CCCCC1)[C@@]1(CCS(=O)(=O)c2ccccc2)COC(c2ccc(OCCCO)cc2)=N1 | 1.16 (inactive) | 0.809 | -2 | -5.2 (inactive) | -0.0331 (inactive) | -0.187 (inactive) |
| CC(C)OC(=O)C=C1C[C@@H](c2ccc(C(F)(F)F)cc2)O[C@@H](c2ccc(C(F)(F)F)cc2)O1 | 0.416 (inactive) | 0.567 | -0.266 | -3.22 (inactive) | -0.272 (inactive) | 0.0075 (inactive) |
| CCOc1cc(C(O)C2C=CC3C(=O)N(c4ccccc4)C(=O)C3N2Nc2ccc(C#N)cc2)ccc1O (centres undefined) | 0.186 (inactive) | 0.535 | -0.435 | -4.2 (inactive) | -0.22 (inactive) | -0.0602 (inactive) |
| COCCOC(=O)N1C(=O)[C@@]2(c3cc(C#Cc4ccc(OC)cc4)ccc31)[C@H](C(=O)Nc1nc3ccccc3s1)[C@H]1C(=O)O[C@H](c3ccccc3)[C@H](c3ccccc3)N1[C@@H]2c1ccc(O)cc1 | -0.363 (inactive) | 0.748 | -1.89 | -0.829 (inactive) | -0.519 (inactive) | -0.999 (inactive) |
| CN(C)C(=O)[C@]1(CCS(=O)(=O)c2ccccc2)N=C(c2ccc(OCCCO)cc2)O[C@@H]1c1ccccc1N=[N+]=[N-] | 1.1 (inactive) | 0.821 | -2.34 | -3.11 (inactive) | -0.197 (inactive) | -0.447 (inactive) |
| COc1ccccc1CN1C(=O)c2ccccc2[C@](Cc2ccccc2I)(C(=O)NCC(F)(F)F)[C@@H]1c1ccc(CO)cc1 | 0.931 (inactive) | 0.909 | -1.49 | -4.98 (inactive) | -0.0993 (inactive) | -0.0597 (inactive) |
| CC(C)N1C(=O)C[C@@](C(=O)NCCCN(C)C)(c2ccc([N+](=O)[O-])cc2)[C@H]1c1ccc(CO)cc1 | -0.324 (inactive) | 0.51 | 0.0784 | -2.62 (inactive) | 0.414 (inactive) | 0.273 (inactive) |
| COc1ccc(-c2cc3c(c(CCc4ccccc4)n2)[Si](C(C)C)(C(C)C)OC3)cn1 | -0.406 (inactive) | -0.251 | -0.118 | -2.5 (inactive) | -0.0328 (inactive) | 0.236 (inactive) |
| CCCCCCc1nc(C2CC2)cc2c1[Si](C(C)C)(C(C)C)O[C@H]2c1ccccc1 | 0.263 (inactive) | 0.421 | -0.358 | -1.54 (inactive) | -0.507 (inactive) | -0.465 (inactive) |

| Structure (SMILES) | composite z-score [1] | composite z-score (XIP peptide (Xip251-270)) | z-score [2] | z-score [3] | z-score [4] | z-score [5] |
| --- | --- | --- | --- | --- | --- | --- |
| Cc1ccc(S[C@]2(C(=O)O)CC(=O)N(C3Cc4ccccc4C3)[C@@H]2c2ccc(CO)cc2)cc1 | 1.36 (inactive) | -0.669 | 1.58 | -3.97 (inactive) | 0.172 (inactive) | 0.129 (inactive) |
| COc1cc2c(cc1O)C(C)N(Cc1ccc([N+](=O)[O-])o1)CC2 (centres undefined) | 0.563 (inactive) | 0.962 | -1.2 | -6.22 (inactive) | 0.0111 (inactive) | 0.264 (inactive) |
| CC1=C([C@H](O)CCc2ccccc2)[C@H](CO)[C@@H]2C(=O)N(C)C(=O)[C@@H]2C1 | -0.0688 (inactive) | 0.389 | 0.306 | -4.05 (inactive) | -0.296 (inactive) | -0.528 (inactive) |
| COc1cc(CO)cc(I)c1O[C@H]1C=C(C(=O)NCCO)C[C@@H](NCc2ccc(F)cc2)[C@@H]1O | -0.35 (inactive) | 0.728 | -3.1 | -7.05 (inactive) | -0.926 (inactive) | -2.03 (inactive) |
| COC(=O)[C@@]1(Cc2ccc(OC)cc2)[C@@H]2C(=CC(=O)[C@H]2CC(=O)C(=O)N(C)C)CN1C(=O)c1ccccc1 | 0.0312 (inactive) | 0.739 | -1.73 | -3.95 (inactive) | -0.246 (inactive) | -0.0503 (inactive) |
| COC(=O)c1cn(C[C@@H](Cc2ccccc2)NC(=O)N[C@H](CO)CCc2oc(C(C)=O)c(C(=O)OC)c2C(=O)OC)nn1 | 0.224 (inactive) | 0.111 | -0.818 | -4.33 (inactive) | -0.406 (inactive) | -0.043 (inactive) |
| C=CCC(OC(C)=O)[C@@H]1[C@@H](N(Cc2cccc3ccccc23)C(=O)Cc2ccc(F)cc2)c2cc(OCCCO)ccc2N1C(=O)c1ccc2ccccc2n1 (some centres undefined) | -0.533 (inactive) | -0.272 | -2.13 | -1.34 (inactive) | -0.172 (inactive) | -0.761 (inactive) |
| C=CCC(OC(C)=O)[C@@H]1[C@@H](N(Cc2cc3ccccc3o2)C(=O)c2ccc(C)cc2)c2cc(OCCCO)ccc2N1C(=O)Cc1ccc(OC)cc1 (some centres undefined) | -0.23 (inactive) | 0.0544 | -0.901 | -2.07 (inactive) | -0.0554 (inactive) | -0.601 (inactive) |
| CC(C)C[C@@H]1NC(=O)[C@@H]2C[C@H](C(=O)NCCCCCN)[C@H](c3ccc(O)cc3)N2C1=O | 0.0938 (inactive) | 0.725 | 0.179 | -1.88 (inactive) | -0.223 (inactive) | 0.0212 (inactive) |
| OCC1CC(c2ccccc2)=NO1 (centres undefined) | -0.336 (inactive) | -0.118 | 0.308 | 0.0368 (inactive) | -0.582 (inactive) | -0.0558 (inactive) |
| C=CC1c2cc(O)c(OC)cc2CCN1Cc1cc2c(cc1Br)OCO2 (centres undefined) | 1.31 (inactive) | 0.962 | -2.14 | -5.73 (inactive) | -0.103 (inactive) | -0.0965 (inactive) |
| CCOC(=O)C[C@H]1[C@H](OC(=O)c2cc3ccccc3oc2=O)[C@@H](NC(=O)c2ccc(-c3ccccc3)cc2)c2cc(OCCCO)ccc2N1C(=O)c1ccc2ccccc2n1 | 0.155 (inactive) | 0.339 | -0.949 | -2.27 (inactive) | -0.359 (inactive) | -0.583 (inactive) |
| COc1cccc(/C=C/C=O)c1 | 0.421 (inactive) | -0.453 | 1.1 | -0.396 (inactive) | 0.36 (inactive) | 0.769 (inactive) |
| CC(C)[Si](C#C[Si](C(C)C)(C(C)C)C(C)C)(O[C@H](C)c1cn([C@H](CO)Cc2ccccc2)nn1)C(C)C | 0.183 (inactive) | 0.348 | 0.67 | -0.249 (inactive) | -0.258 (inactive) | -0.36 (inactive) |
| COCCOC(=O)N1C(=O)[C@@]2(c3cc(C#CC4=CCCCC4)ccc31)[C@H](c1ccccc1OCCO)N1[C@H](c3ccccc3)[C@H](c3ccccc3)OC(=O)[C@H]1[C@@H]2C(=O)Nc1nc2ccccc2s1 | 0.469 (inactive) | 0.484 | -1.8 | 3.53 (inactive) | 0.325 (inactive) | 0.587 (inactive) |
| COCCCNC(=O)[C@]1(CCS(=O)(=O)c2ccccc2)N=C(c2ccc(OCCCO)cc2)O[C@@H]1c1ccccc1CN=[N+]=[N-] | 1.51 (inactive) | 0.814 | -2.3 | -3.61 (inactive) | -0.684 (inactive) | -0.618 (inactive) |
| C=CCC(OC(C)=O)[C@@H]1[C@@H](N(Cc2cccc3ccccc23)C(=O)Cc2ccc(OC)cc2)c2cc(OCCCO)ccc2N1C(=O)c1ccc2ccccc2n1 (some centres undefined) | 1.24 (inactive) | -0.248 | -2.54 | -2.7 (inactive) | -2.34 (inactive) | -1.44 (inactive) |
